Screens from PubChem BioAssay.
An excerpt weighted towards active compounds, which were near 1.9% of everything screened.
LYPLA2 inh: counter-screen for PME1 inhibitors: inhibitors of human LYPLA2 | O95372 | recombinant LYPLA2, FP-Rh probe fluorescence polarization | inhibition, % at 5.9 µM | 320,000 compounds, 0.38% hits | AID 2177;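 active = inhibition above the screen-wide mean plus 3 SD, limit set per campaign, cut at about 26% in these data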
Target sequence (O95372 whole entry, looked up): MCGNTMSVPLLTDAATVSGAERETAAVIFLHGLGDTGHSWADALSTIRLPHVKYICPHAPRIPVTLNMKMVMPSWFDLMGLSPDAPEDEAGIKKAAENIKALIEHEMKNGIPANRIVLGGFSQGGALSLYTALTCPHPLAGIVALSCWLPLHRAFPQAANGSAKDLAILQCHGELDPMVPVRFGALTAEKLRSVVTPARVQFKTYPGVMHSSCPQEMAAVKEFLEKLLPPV
Fam108B inh: Fam108B inhibition, counter-screen for RBBP9 inhibitors | recombinant Fam108B, FP-Rh probe fluorescence polarization | inhibition, % at 9.51 µM | 300,000 compounds, 0.33% hits;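 active = inhibition above the screen mean inhibition plus 3 SD, computed separately per campaign, cut at about 18% in these data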;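 also: inhibitors lower polarization as less probe binds the enzyme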
PREPL inh: human PREPL enzyme inhibition; Q4J6C6; recombinant PREPL, fluorescence polarization activity-based probe; inhibition, % at 5.96 µM; 320,000 compounds, 0.68% hits; AID 2751; in the data active = inhibition above about 43%
PME-1 inh: PME-1 (human) inhibition | Q9Y570 | recombinant PME-1, FP-Rh probe fluorescence polarization | inhibition, % at 5.9 µM | 320,000 compounds, 0.53% hits | AID 2130;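 active = inhibition above the campaign mean of all compounds plus 3 SD, cut at about 26% in these data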;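 also: competitive labeling of PME-1 active site by serine hydrolase directed probe; inhibitors block probe labeling so polarization falls and inhibition rises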
Target sequence (Q9Y570 whole entry, looked up): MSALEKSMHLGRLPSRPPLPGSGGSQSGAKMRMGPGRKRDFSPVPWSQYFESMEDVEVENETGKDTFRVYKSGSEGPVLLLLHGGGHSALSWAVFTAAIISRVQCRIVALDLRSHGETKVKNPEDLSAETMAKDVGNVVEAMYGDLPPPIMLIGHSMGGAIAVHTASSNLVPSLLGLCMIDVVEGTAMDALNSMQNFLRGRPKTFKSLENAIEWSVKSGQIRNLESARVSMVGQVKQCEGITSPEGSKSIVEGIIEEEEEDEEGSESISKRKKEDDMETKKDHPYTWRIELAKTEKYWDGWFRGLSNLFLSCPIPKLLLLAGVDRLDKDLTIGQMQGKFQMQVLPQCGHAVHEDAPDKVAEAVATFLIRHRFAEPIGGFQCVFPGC
LYPLA1 inh: LYPLA1 (human) inhibition in PME1 counter-screen. O75608. recombinant LYPLA1, FP-Rh probe fluorescence polarization. inhibition, % at 5.9 µM. 320,000 compounds, 0.16% hits;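 active = inhibition above the mean of all tested compounds plus 3 SD, set per campaign, cut at about 14% in these data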;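 also: inhibitors block serine hydrolase probe labeling of LYPLA1 so polarization falls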
GSTO1 counter: GSTO1 inhibition, counter-screen for RBBP9 inhibitors | P78417 | recombinant GSTO1, activity-based probe fluorescence polarization | inhibition, % at 5.96 µM | 300,000 compounds, 1.1% hits;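 active = inhibition above the campaign mean inhibition plus 3 SD, cut at about 35% in these data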
Large screens that a line does not name were inactive.

Cc1ccc(-n2c(N)c(C(=O)Nc3c(C)n(C)n(-c4ccccc4)c3=O)c3nc4ccccc4nc32)cc1C	PREPL inh 43
Cc1ccc(S(=O)(=O)CNC(=S)c2cccc(Cl)c2)cc1	GSTO1 counter 37.5
O=C(Nc1cc(S(=O)(=O)N2CCOCC2)ccc1N1CCOCC1)c1cccs1	none (no result: Fam108B inh, GSTO1 counter)
Cc1[nH]c2ccccc2c1/C=N/Nc1nc2ccccc2[nH]1	PREPL inh 53.0
O=C(NCC(c1cccs1)N1CCOCC1)c1ccccc1NS(=O)(=O)c1ccc(Cl)c([N+](=O)[O-])c1 (stereo not given)	GSTO1 counter 50
O=C(O)c1cc(O)c2c(c1)C(=O)c1cccc(O)c1C2=O	GSTO1 counter 50
CN1C(=O)CC(C(=O)Nc2ccc(F)cc2)SC1=Nc1ccc2c(c1)OCO2 (stereo not given)	none
CCc1nnc(NC(=O)CSc2ccc(-c3ccco3)nn2)s1	GSTO1 counter 36.0
NC(=S)N=Nc1c(O)[nH]c2c(Br)cc(Br)cc12	GSTO1 counter 39.1
COc1ccc(NC(=O)CCC(=O)OCC(=O)c2ccc(Oc3ccc([N+](=O)[O-])cc3)cc2)cc1	LYPLA2 inh 26
CCO[C@@H]1OC(C(=O)N2CCN(Cc3ccccc3)CC2)=C[C@H](c2cn(C(C)=O)c3ccccc23)[C@H]1CCCO	PME-1 inh 71.1
CCC(=O)NC(c1cccs1)c1cc([N+](=O)[O-])c2cccnc2c1O (stereo not given)	PME-1 inh 27.2
Cc1cccc(Nc2nnc(SCC(=O)c3ccc(O)cc3O)s2)c1	none
COc1ccc2oc(C(=O)OCC(=O)N3CCN(S(=O)(=O)c4ccc(C)cc4)CC3)c(C)c2c1	PME-1 inh 31
COC(=O)C1=C(C)N(C)C(=O)NC1c1cc2c(cc1[N+](=O)[O-])OCO2 (stereo not given)	GSTO1 counter 35.6
COc1ccc(-c2cn(CCO)c(CCN)n2)cc1	none
CC(=O)C1=C(C)N2CCN=C2S1	none
COCCCNC(=O)c1ccc2c3c(onc13)-c1ccccc1C2=O	GSTO1 counter 44
O=C(O)/C(=C\c1ccc(Cl)c([N+](=O)[O-])c1)c1ccc(S(=O)(=O)N2CCCCC2)s1	GSTO1 counter 62.2
CCCCNC1=CC(=O)C(=O)c2ccccc21	GSTO1 counter 48
O=c1c2ccccc2nc(N/N=C/c2c(O)ccc3ccccc23)n1O	PME-1 inh 34.2
CC(C)=CC1C(C(=O)Nc2ccc(S(=O)(=O)N3CCOCC3)cc2)C1(C)C (stereo not given)	none
COC(=O)c1cccc(C#CC(NP(=O)(c2ccccc2)c2ccccc2)c2ccccc2)c1 (stereo not given)	PME-1 inh 31
Cc1c(NC(=O)c2ccc(NS(=O)(=O)c3ccc(F)c(F)c3)cc2)c(=O)n(-c2ccccc2)n1C	none (no result: LYPLA2 inh, Fam108B inh, PME-1 inh, LYPLA1 inh, GSTO1 counter)
CN(C)C(=O)c1ccc2c(c1[N+](=O)[O-])C(=O)c1ccccc1C2=O	GSTO1 counter 36.0
Cc1cccc(-n2c(N)c(C(=O)NCCN3CCOCC3)c3nc4ccccc4nc32)c1	GSTO1 counter 37
O=[N+]([O-])c1ccc(N=Nc2c(Cl)cc(O)cc2Cl)cc1	GSTO1 counter 57
COC(=O)C1C(O)C(C)C(O)C(C)(O)/C=C\C=C(/C)C(=O)Nc2c(C)c(OC(C)=O)c3c(c2O)C(=O)C(C)=C2OCOC(=C23)/C(C)=C/C(C)(O)C(O)C(C)C1O (stereo not given)	GSTO1 counter 59
Nc1ccc(O)c(C(=O)O)c1	GSTO1 counter 76
O=C(O)c1cc(S(=O)(=O)Nc2ccc3cn[nH]c3c2)ccc1Cl	none (no result: LYPLA2 inh, Fam108B inh, PME-1 inh, LYPLA1 inh, GSTO1 counter)
O=C(Nc1ccc([N+](=O)[O-])cc1)Nc1ccc2[nH]c(=O)[nH]c2c1	PME-1 inh 29.6
COc1ccc(S(=O)(=O)Nc2ccc(Oc3ccsc3C(=O)O)cc2)cc1	GSTO1 counter 35
C/C(=C\c1ccc2c(c1)OCO2)C1Nc2cccc3cccc(c23)N1	PME-1 inh 37.4 (no result: Fam108B inh, GSTO1 counter)
COc1ccc(C(=O)OCC(=O)NCCN2C(=O)CSC2=O)cc1[N+](=O)[O-]	none (no result: LYPLA2 inh, Fam108B inh, PME-1 inh, LYPLA1 inh, GSTO1 counter)
O=C(N/N=C/c1ccc(OCc2ccc(F)cc2)cc1)c1ccccc1	none
COc1ccc(OCC(=O)Nc2ccc(N3CCOCC3)cc2)cc1	none
COc1ccc(NC(=O)C2CCN(C(=O)c3cccs3)CC2)cc1OC	PME-1 inh 32
C/C(=N\NC(=O)Cc1cc(=O)[nH][nH]1)c1cccc([N+](=O)[O-])c1	GSTO1 counter 45.2
CCC(C)Sc1nnc(CSc2nc3nc(C)cc(C)n3n2)o1 (stereo not given)	none
COc1ccc(OC)c(NC(=O)c2ccccc2N(C)S(=O)(=O)c2ccc(C)cc2)c1	none
O=[N+]([O-])c1cccc(N=NN(CCO)c2cccc([N+](=O)[O-])c2)c1	PREPL inh 52
CCOC(=O)C1=C(CS(=O)(=O)c2ccc(C)cc2)NC(=O)NC1c1ccc(O)c(OC)c1 (stereo not given)	none
Oc1c(Cl)cc(Cl)cc1Sc1cc(Cl)cc(Cl)c1O	Fam108B inh 44, PREPL inh 48, PME-1 inh 42, GSTO1 counter 57
CCOc1ccc(S(=O)(=O)N2CCCCC2)cc1NC(=O)C1=COCCO1	none
Cc1ccc(/C=N/N2CCN(Cc3ccc(C)cc3)CC2)cc1	none
Cc1cc2c(C)cc(=O)[nH]c2cc1NC(=O)CCl	GSTO1 counter 71
CCN(CC)CCN1CCn2c3c(c4cc(C)ccc42)CCCC31 (stereo not given)	PREPL inh 52
Cc1ccc(C(C[N+](=O)[O-])c2c(-c3ccccc3O)[nH][nH]c2=O)cc1 (stereo not given)	GSTO1 counter 35.5
Cc1sc2ncnc(OCC(=O)N3CCN(S(=O)(=O)c4ccc(Cl)cc4)CC3)c2c1C	PME-1 inh 40
O=S(=O)(c1cnc(Cl)c(Br)c1)N1CCc2ccccc21	GSTO1 counter 45
C[C@@H]1CN([C@@H](C)CO)C(=O)c2cc(NC(=O)Nc3ccc(F)cc3)ccc2O[C@@H]1CN(C)Cc1ccc(Oc2ccccc2)cc1	none (no result: LYPLA2 inh, Fam108B inh, PME-1 inh, LYPLA1 inh, GSTO1 counter)
Fc1cccc2sc(Nc3nc4cc5c(cc4s3)OCO5)nc12	PME-1 inh 71.9
CC(C)(C)c1ccc(OCc2ccc(C(=O)N/N=C/c3ccc(O)c(O)c3)cc2)cc1	Fam108B inh 27
Cc1c(Cl)cnc(NC(=O)COC(=O)[C@@H](NC(=O)c2ccco2)C(C)C)c1Cl	none (no result: LYPLA2 inh, Fam108B inh, PME-1 inh, LYPLA1 inh, GSTO1 counter)
Nc1ccc(Nc2nc3ccccc3[nH]2)cc1	PME-1 inh 39.8
CCOc1ccc(C2CC(c3ccccc3)Nc3nc(N)nn32)cc1 (stereo not given)	none
O=C(COc1ccccc1)Nc1ccc(N2CCCCC2)cc1	none
Cc1c(C(=O)N2CCc3ccccc3C2)sc2nc(-c3ccccc3)cn12	none
CCOc1ccc(NC(=O)NCCN2CCN(c3ccccc3F)CC2)cc1	none
COC(=O)C[C@H](NC(=O)Cn1cnc2c(SC)nc(N)nc21)C(=O)OC	none (no result: LYPLA2 inh, Fam108B inh, PME-1 inh, LYPLA1 inh, GSTO1 counter)
COC(=O)c1cc(O)cc(OC)c1C(=O)c1c(O)cc(C)cc1O	none
CCCn1c(N)c(N2CCCCC2)c(=O)n(CC(=O)Nc2ccc(C(C)=O)cc2)c1=O	none (no result: LYPLA2 inh, Fam108B inh, PME-1 inh, LYPLA1 inh, GSTO1 counter)
